Test [1] can be described thus: P. berghei load reduction in hepatocytes – cell-based, HepG2, luciferase luminescence, HepG2 viability, primary screen (AID 624349; in the data active = parasite load remaining mostly below about 12%, no sharp cut-off; inactive = mostly above about 10%;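 also: 100% = mean of DMSO negative control wells on the same plate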). The note with it: P. berghei liver stage in HepG2, luciferase luminescence, concentration not given here; parasite load remaining: stronger effect = lower value; viability: measured here: HepG2 viability without parasites.
Test [2] is described as follows: signal quenchers or enhancers, Cy5 substrate/SSB – biochemical, NIH Clinical Collection, E. coli SSB, artefact control for HCV NS3 helicase inhibitor project (AID 743268; call rule not given here). The conditions noted are these: Cy5-oligo bound E. coli SSB, fluorescence interference.
The test system of test [3] is Hepatitis C virus NS3 helicase. The test is described as follows: blockers of NS3h binding to DNA – biochemical, fluorescence polarization, NIH Clinical Collection, primary screen (AID 743270; call rule not given here). The note with it: NS3 helicase binding to Cy5-dT15 DNA, stronger effect = higher value, concentration not given here.
In test [4] the target is Single-stranded DNA-binding protein (Escherichia coli (strain K12)) (UniProt P0AGE0). The test is described as follows: SSB-ssDNA binding inhibitors – biochemical, fluorescence polarization, NIH Clinical Collection, counter-screen for HCV NS3 helicase inhibitor project (AID 743271; in the data active = inhibition above about 28%). The conditions noted are these: E. coli SSB-DNA binding, stronger effect = higher value, concentration not given here.

A short description of test [5]: compounds distorting NS3 helicase fluorescence signal – biochemical, NIH Clinical Collection, artefact control for HCV NS3 helicase inhibitor project (AID 743272; call rule not given here;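 also: HCV NS3 helicase with a Cy5 labelled single stranded DNA probe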). The conditions noted are these: fluorescence interference counterscreen, HCV NS3 helicase assay; stronger effect = lower value.
Test [6] relates to Neuropilin-2 / VEGF-C interaction (human). The test is described as follows: small molecules blocking Neuropilin-2/VEGF-C interaction – biochemical, microplate binding format, z-score (AID 743281; call rule not given here). The note with it: microplate NRP2/VEGF-C binding assay; stronger effect = lower value.
The nature of test [7]: modulation of C. elegans fzo-1 (AID 1259413; call rule not given here;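 also: fzo-1 mutant C. elegans worms in liquid wells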). The note with it: C. elegans fzo-1 modulator screen, mean read-out; stronger effect = higher value.
Test [8] can be described thus: viability loss with induced miR-34 in A549 – imaging, A549 dox-inducible miR-34, nuclei and caspase counts, primary screen (AID 1347080;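 active = compounds whose cell count with miR-34 switched on is under 0.7 times the count with it off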). The note with it: A549 miR-34 inducible, Hoechst nuclei count, 48 h.
Test [9] can be described thus: MELAS cybrid and Rieske KO viability enhancers – cell-based, MELAS cybrids, Rieske KO mouse fibroblasts, CellTiter-Glo, primary screen (AID 1508586;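 active = mean z-score across replicates of 1.96 or higher in either the MELAS or the Rieske mutant cell line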;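 also: z relative to plate mean and SD of compound and empty wells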). The conditions noted are these: low glucose.
Test [10] in a line: galactose survival enhancers in mitochondrial complex I cybrids – cell-based, galactose medium, ATP luminescence, primary screen (AID 1645843;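 active = z-score of at least 1.8 in each of two replicates, scored against plate mean and spread of sample wells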;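 also: positive z means more ATP and so rescue of galactose-driven cybrid death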). The conditions noted are these: complex I mutant cybrid cells, 72 h, stronger effect = higher value.
Another test deals with F380Y. Briefly: BK channel mutant inhibitors and activators – cell-based, U2OS BacMam, thallium flux, beta subunits, selectivity assay, profiling panel (AID 1259406).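 Also: initial slope of Thallos dye fluorescence rise after thallium is added; log ratio against the mean of 0.3% DMSO vehicle wells on the same plate.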 The conditions noted are these: U2OS BacMam BK variants, at 30 µM.
The subject of the next test is F380Y/beta1. Described as above. The note with it: U2OS BacMam BK variants, at 30 µM.
The next test has as its system F380Y/beta2Delta. The description is as above. The note with it: U2OS BacMam BK variants, at 30 µM.
A further test relates to F380Y/beta4. Described as above. The note with it: U2OS BacMam BK variants, at 30 µM.
For test [11], the target named is Calcium-activated potassium channel subunit alpha-1 (Homo sapiens) + Leucine-rich repeat-containing protein 26 (Homo sapiens) (UniProt Q12791+Q2I0M4). The test is described as above. The conditions noted are these: U2OS BacMam BK variants, F380Y/Slo1WT/gamma1, at 30 µM.
Calcium-activated potassium channel subunit alpha-1 (Homo sapiens) + Leucine-rich repeat-containing protein 26 (Homo sapiens), sequence (Q2I0M4 whole entry, looked up, one chain of several): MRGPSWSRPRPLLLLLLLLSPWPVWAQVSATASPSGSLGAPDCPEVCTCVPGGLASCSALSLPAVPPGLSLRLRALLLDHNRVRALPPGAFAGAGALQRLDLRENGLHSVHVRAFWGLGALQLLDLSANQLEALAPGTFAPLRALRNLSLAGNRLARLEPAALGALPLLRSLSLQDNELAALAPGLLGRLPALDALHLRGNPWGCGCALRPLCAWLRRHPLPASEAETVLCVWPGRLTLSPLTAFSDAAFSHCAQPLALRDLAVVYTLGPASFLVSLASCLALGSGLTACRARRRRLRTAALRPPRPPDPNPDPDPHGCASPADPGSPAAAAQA
The next test deals with R275C. The description is as above. The note with it: U2OS BacMam BK variants, at 30 µM.
A further test deals with R275C/beta1. Described as above. The note with it: U2OS BacMam BK variants, at 30 µM.
The test system of another test is R275C/beta2Delta. Described as above. The note with it: U2OS BacMam BK variants, at 30 µM.
A further test concerns R275C/beta4. Described as above. The note with it: U2OS BacMam BK variants, at 30 µM.
For a further test, the system named is R275C/Slo1WT/beta2. Described as above. The note with it: U2OS BacMam BK variants, at 30 µM.
Setting [12] is: stronger effect = lower value, cell number ratio, induced over uninduced.
Setting [13] is: measured here: relative caspase fold change +Dox/-Dox.
Where [14] appears, read: measured here: total cells with miR-34 induction, stronger effect = lower value.
Where [15] appears, read: measured here: total cells without miR-34 induction.
[16] abbreviates: MELAS cybrid survival, CellTiter-Glo 48 h, stronger effect = higher value.
The mark [17] stands for this setting: Rieske KO mouse fibroblast survival, CellTiter-Glo 72 h.

“And” between values parts separate entries of the source, which are not always exact repeats. Equal values may be shown once. The source made the active and inactive calls.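 The calls were made as follows, unless noted: active = thallium flux through the channel raised or lowered by more than 3 SD from vehicle-only wells, actives on both sides; inactive = the rest.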

As for `C[C@H]1[C@@H](OC(=O)CCC(=O)O)O[C@@H]2OC3(C)CC[C@H]4[C@H](C)CC[C@@H]1[C@@]24OO3`, the parasite load remaining in [1] is 54.9% (inactive) and 19.6% (inactive). For the same compound, the viability in test [1] was 74.2% and 68%. Moreover, the fluorescence ratio in [2] was 1.05 (inactive); in [5], 0.99 (inactive). Besides, the inhibition is 4.36% (inactive) in test [3] and -3.18% (inactive) in test [4]. Moreover, the z-score in test [6] is -0.982 (inactive); in test [9] (setting [16]) it was -1.42 (inactive); in [9] (setting [17]) it was 0.615; in test [10] it was -2.11 (inactive). The mean signal in [7] is 258 (inactive). Further, the fold change in test [8] (setting [12]) is 1.04 (inactive); in [8] (setting [13]), 0.836. In addition, the cell count amounted to 6160 in test [8] (setting [14]) and 5910 in test [8] (setting [15]). Moreover, the log fold change Tl+ flux in the test with F380Y is 0.0198 (inactive); in the test with F380Y/beta1, 0.0472 (inactive); in the test with F380Y/beta2Delta it was 0.00204 (inactive); in the test with F380Y/beta4, 0.00589 (inactive); in [11], -0.0126 (inactive); in the test on R275C, 0.0183 (inactive). Also, the log fold change Tl+ flux in the test with R275C/beta1 was 0.0209 (inactive); in the test with R275C/beta2Delta it was 0.00454 (inactive); in the test with R275C/beta4, -0.0146 (inactive); with R275C/Slo1WT/beta2 it was 0.000694 (inactive).
With `CC(C)(C)NC(=O)[C@@H]1C[C@@H]2CCCC[C@@H]2CN1C[C@@H](O)[C@H](Cc1ccccc1)NC(=O)[C@H](CC(N)=O)NC(=O)c1ccc2ccccc2n1`, the parasite load remaining in test [1] was 82.5% (inactive) and 52% (inactive). Moreover, in [1], the viability is 75.6% and 103%. In addition, the figures for the fluorescence ratio in test [2] and in test [5] were 1.02 (inactive) and 1.01 (inactive), respectively. The inhibition in test [3] is 2.77% (inactive); in test [4] it was 12.2% (inactive). Further, the results for the z-score in [6], in [9] (setting [16]) and in test [9] (setting [17]) were 1.64 (inactive), -0.0678 (inactive) and -1.19, respectively. Besides, the mean signal in test [7] was 234 (inactive). Also, the fold change was 0.908 (inactive) in test [8] (setting [12]) and 0.962 in test [8] (setting [13]). Further, the cell count was determined as 8420 in [8] (setting [14]) and 9260 in test [8] (setting [15]). The log fold change Tl+ flux with F380Y was -0.12 (active); in the test with F380Y/beta1, -0.0774 (inactive); with F380Y/beta2Delta it was -0.2 (active); in the test on F380Y/beta4, -0.072 (inactive); in [11] it was -0.0094 (inactive); with R275C, -0.273 (active). In addition, the log fold change Tl+ flux with R275C/beta1 is 0.138 (active); in the test on R275C/beta2Delta, -0.11 (active); in the test with R275C/beta4 it was 0.0316 (inactive); with R275C/Slo1WT/beta2, -0.0147 (inactive).
As for `NC(=O)c1ncn(C2OC(CO)C(O)C2O)n1` (stereo unspecified), the parasite load remaining in test [1] was 36.7% (inactive). The viability in [1] was 151%. In addition, the fluorescence ratio in test [2] is 1.01 (inactive); in test [5], 1.05 (inactive). For the same compound, the inhibition in test [3] was 1.36% (inactive); in test [4], 5.62% (inactive). For the same compound, the mean signal in test [7] was 278 (inactive). Further, the fold change was 0.987 (inactive) and 0.921 (inactive) in test [8] (setting [12]); 1.64 and 0.871 in test [8] (setting [13]). The cell count in [8] (setting [14]) was 9950 and 8880; in test [8] (setting [15]), 10100 and 9640. Moreover, the z-score was -0.322 (inactive) in test [9] (setting [16]), 0.486 in test [9] (setting [17]) and 1.69 (inactive) in [10]. Also, the log fold change Tl+ flux is -0.0109 (inactive) in the test on F380Y; -0.00666 (inactive) in the test with F380Y/beta1; -0.00987 (inactive) with F380Y/beta2Delta; 0.00318 (inactive) in the test with F380Y/beta4; -0.0406 (inactive) in test [11]; 0.0183 (inactive) in the test with R275C. For the same compound, the log fold change Tl+ flux in the test on R275C/beta1 is -0.000638 (inactive); in the test on R275C/beta2Delta, -0.0258 (inactive); with R275C/beta4 it was -0.0315 (inactive); with R275C/Slo1WT/beta2, 0.0198 (inactive).
Consider `CC(C)c1ccc2c(c1)c(SC(C)(C)C)c(CC(C)(C)C(=O)O)n2Cc1ccc(Cl)cc1`, for which the parasite load remaining in test [1] is 36.1% (inactive). The viability in test [1] was found to be 67.1%. In addition, the values for the fluorescence ratio in test [2] and in test [5] were 0.95 (inactive) and 0.96 (inactive), respectively. Moreover, the inhibition in test [3] is 7.52% (inactive); in [4], 1.44% (inactive). In addition, the z-score is -2.97 (inactive) in test [6]; -1.26 (inactive) and -1.88 (inactive) in [10]. Also, in test [7], the mean signal is 225 (inactive). For the same compound, the fold change was 1.09 (inactive) and 1 (inactive) and 0.966 (inactive) in test [8] (setting [12]); 0.262 and 1.3 and 1.57 in [8] (setting [13]). Besides, the cell count was 2540 and 2670 and 5520 in [8] (setting [14]); 2340 and 2670 and 5710 in test [8] (setting [15]). Moreover, the log fold change Tl+ flux in the test with F380Y was -0.0174 (inactive); in the test with F380Y/beta1, 0.00246 (inactive); with F380Y/beta2Delta, 0.0246 (inactive); in the test on F380Y/beta4, -0.0142 (inactive); in test [11], 0.00963 (inactive); in the test on R275C, 0.00647 (inactive). The log fold change Tl+ flux in the test on R275C/beta1 is 0.0168 (inactive); in the test with R275C/beta2Delta, 0.0237 (inactive); with R275C/beta4, -0.00771 (inactive); in the test on R275C/Slo1WT/beta2 it was 0.027 (inactive).
In the case of `Nc1nc(Cl)nc2c1ncn2[C@H]1C[C@H](O)[C@@H](CO)O1`, in test [1], the parasite load remaining is 10.3% (inactive). In addition, in test [1], the viability is 71.4%. Further, the fluorescence ratio was 1.02 (inactive) in test [2] and 0.99 (inactive) in [5]. Besides, the figures for the inhibition in test [3] and in [4] were -1.09% (inactive) and -3.54% (inactive), respectively. For the same compound, the values for the z-score in test [6], in test [9] (setting [16]) and in test [9] (setting [17]) were -0.302 (inactive), 1.38 and 3.04, respectively. The mean signal in [7] was 237 (inactive). Moreover, the log fold change Tl+ flux in the test with F380Y was -0.0268 (inactive); in the test on F380Y/beta1, -0.0427 (inactive); in the test on F380Y/beta2Delta, -0.00452 (inactive); in the test with F380Y/beta4, -0.0201 (inactive); in test [11] it was -0.0394 (inactive); in the test with R275C, 0.0195 (inactive). The log fold change Tl+ flux is 0.022 (inactive) with R275C/beta1, 0.0372 (inactive) in the test with R275C/beta2Delta, 0.000993 (inactive) in the test with R275C/beta4 and 0.0197 (inactive) in the test with R275C/Slo1WT/beta2.
Turning to `CCCCc1nc(Cl)c(CO)n1Cc1ccc(-c2ccccc2-c2nnn[nH]2)cc1`, the parasite load remaining in test [1] was 81.8% (inactive) and 40.5% (inactive). In addition, the viability in test [1] was 76.8% and 103%. Further, the fluorescence ratio in test [2] is 1.01 (inactive); in test [5] it was 0.93 (inactive). In addition, the inhibition in [3] is -1.19% (inactive); in test [4], 2.21% (inactive). Also, the z-score was -0.132 (inactive) in test [6]; -0.447 (inactive) in test [9] (setting [16]); -1.13 in test [9] (setting [17]); 0.965 (inactive) and 0.025 (inactive) in test [10]. Moreover, in test [7], the mean signal was 250 (inactive). The fold change in [8] (setting [12]) was 0.917 (inactive) and 0.788 (inactive); in [8] (setting [13]) it was 2.6 and 1.84. Also, the cell count in [8] (setting [14]) was 9420 and 8200; in [8] (setting [15]), 10300 and 10400. For the same compound, the log fold change Tl+ flux in the test on F380Y was -0.0174 (inactive); in the test on F380Y/beta1 it was 0.0224 (inactive); with F380Y/beta2Delta, -0.000818 (inactive); in the test on F380Y/beta4 it was 0.0154 (inactive); in test [11], 0.0245 (inactive); in the test on R275C, -0.0209 (inactive). The log fold change Tl+ flux in the test with R275C/beta1 is 0.00988 (inactive); in the test with R275C/beta2Delta, 0.0215 (inactive); in the test on R275C/beta4 it was 0.039 (inactive); with R275C/Slo1WT/beta2 it was -0.0136 (inactive).

The values above are taken from PubChem BioAssay.
